# Measurements taken from PubChem BioAssay (NCI).
# The panel holds about 79,000 compounds, 15% with a hit somewhere; the sample as a whole holds those more often. Values without a mark were called inactive. Active and inactive are the calls of the source. Cut-off read from the data, not from the text of the source: active = growth inhibition above about 70%; inactive = the rest.
# Columns and labels:
# [1] = NCI Yeast Anticancer Drug Screen. Data for the rad50 strain (AID 155);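 note: 0% = growth of vehicle-only cultures of the same strain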; conditions: S. cerevisiae rad50 strain growth inhibition, active compounds read high
# Method in brief: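 A DNA repair-deficient yeast mutant serves as the test organism; compound-induced growth inhibition is calculated against vehicle-treated cells.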
# [2] = NCI Yeast Anticancer Drug Screen. Data for the mec2-1 strain (AID 157); conditions: S. cerevisiae mec2-1 strain, active compounds read high
# Method in brief: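 Readout is yeast growth inhibition, normalised to vehicle-treated controls, in the mec2-1 strain exposed to compound.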
# [3] = NCI Yeast Anticancer Drug Screen. Data for the sgs1 mgt1 strain (AID 161);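 note: 0% = growth of cultures given vehicle only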; conditions: S. cerevisiae sgs1 mgt1 strain, active compounds read high
# Method in brief: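 Yeast cells carrying a defined DNA-repair defect were exposed to test compounds. Growth inhibition was measured relative to vehicle-treated controls.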
# [4] = NCI Yeast Anticancer Drug Screen. Data for the cln2 rad14 strain (AID 165);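 note: 0% = growth equal to vehicle treated cultures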; conditions: S. cerevisiae cln2 rad14 strain, active compounds read high
# Method in brief: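 Relative to vehicle controls, growth inhibition of compound-treated cln2 rad14 yeast was recorded.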
# [5] = NCI Yeast Anticancer Drug Screen. Data for the bub3 strain (AID 167); conditions: S. cerevisiae bub3 mutant strain, active compounds read high
# Method in brief: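 Inhibition values come from growth of compound-treated mutant yeast normalised to vehicle-treated controls.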
# [6] = NCI Yeast Anticancer Drug Screen. Data for the mlh1 rad18 strain (AID 175); conditions: S. cerevisiae mlh1 rad18 strain growth inhibition, active compounds read high
# Method in brief: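 Test agents were incubated with a yeast strain of defined genotype (DNA damage repair defect). Inhibition of growth was derived by comparison with vehicle-exposed cultures.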
# [7] = at 5.0 µM (retest, dose inferred, filed as 0.5)
# [8] = at 50.0 µM (retest, dose inferred, filed as 5.0)
SMILES,"growth inhibition [1, 7]","growth inhibition [1, 8]",growth inhibition ([1]; at 50.0 µM),"growth inhibition [2, 7]","growth inhibition [2, 8]",growth inhibition ([2]; at 50.0 µM),"growth inhibition [3, 7]","growth inhibition [3, 8]",growth inhibition ([3]; at 50.0 µM),"growth inhibition [4, 7]","growth inhibition [4, 8]",growth inhibition ([4]; at 50.0 µM),"growth inhibition [5, 7]","growth inhibition [5, 8]",growth inhibition ([5]; at 50.0 µM),"growth inhibition [6, 7]","growth inhibition [6, 8]",growth inhibition ([6]; at 50.0 µM)
COc1ccc(CC/C(=N/O)c2ccccc2)cc1,0%,92% (active),97% (active),-3%,97% (active),96.9% (active),8%,94% (active),93.8% (active),-10%,74% (active),97% (active),1%,90% (active),98% (active),-9%,96% (active),96.9% (active)
COc1ccc(CNC(C#N)c2ccccc2)cc1OC (configuration not stated),7%,-2%,99% (active),2%,-3%,99.7% (active),3%,-2%,99.7% (active),5%,-3%,99.5% (active),1%,-4%,99.6% (active),2%,-5%,99.5% (active)
COC1=CC23C=CC1[C@@H](c1ccccc1)C2=C(C)C(=O)N3C(=O)NC1CCCCC1 (some centres not stated),21%,21%,71.1% (active),-4%,-4%,68.2%,1%,1%,63.8%,5%,5%,29.8%,-8%,-8%,65%,-4%,-4%,50.6%
C=C1C(=O)O[C@@H]2C[C@]3(C)CC[C@]4(C)[C@H](CC[C@@H]5[C@@]6(C)CCC(=O)C(C)(C)[C@@H]6CC[C@]54C)[C@H]3[C@H]12,3%,4%,-14.1%,18%,24%,-16.9%,5%,11%,-9.1%,-3%,-1%,6.1%,4%,-1%,-10.7%,-2%,4%,-18.9%
Cc1ccc(NC(=O)CC2SC(N)=NC2=O)cc1C (configuration not stated),-1%,-1%,87.5% (active),3%,8%,89.3% (active),-2%,5%,91.2% (active),8%,4%,80.2% (active),0%,-4%,89.1% (active),-1%,6%,90.3% (active)
O=C(Nn1c(=O)c(=O)oc2ccccc21)C(F)(F)F,0%,90% (active),94.7% (active),1%,87% (active),69.4%,17%,88% (active),81.2% (active),3%,93% (active),94.2% (active),9%,95% (active),90.9% (active),26%,97% (active),97.4% (active)
CCCCN1CSC(=S)N(Cc2ccccc2)C1,2%,38%,32.8%,3%,3%,-21.7%,13%,30%,10.3%,30%,25%,-41.1%,5%,38%,23.8%,-10%,38%,31.4%
CN(C)c1ccccc1CCCCCCc1ccccc1N(C)C,54%,59%,84% (active),55%,57%,74.7% (active),76% (active),72% (active),87.8% (active),79% (active),82% (active),85.2% (active),67%,50%,80.5% (active),38%,43%,76.3% (active)
CC1SC2=NC3=C(c4ccccc4C3=O)C(c3ccc(Cl)cc3)N2C1=O (configuration not stated),-3%,75% (active),58.7%,-28%,81% (active),33.8%,-6%,69%,73.2% (active),14%,84% (active),56.3%,-3%,88% (active),51.8%,-17%,91% (active),53.4%
CCN(CC)CCOC(=O)Nc1cc(Cl)cc(Cl)c1,50%,68%,71% (active),37%,60%,47.1%,52%,87% (active),68.5%,36%,62%,58.2%,47%,69%,61.2%,59%,86% (active),54.8%
COc1ccc(C(CC(=O)c2ccccc2)Sc2ccccc2N)cc1 (configuration not stated),46%,52%,-4.15%,54%,51%,26.9%,-13%,32%,32.4%,44%,20%,-13.3%,35%,57%,49.8%,36%,46%,7.35%
C/C(=N\NC(=S)N(C)C)c1cccnn1,95% (active),99% (active),84.8% (active),91% (active),99% (active),91.4% (active),92% (active),98% (active),87.3% (active),94% (active),95% (active),86.8% (active),95% (active),99% (active),89.5% (active),96% (active),99% (active),83.2% (active)
C[C@H](CCC1=NCCN1)[C@H]1CC[C@H]2[C@@H]3[C@H](O)C[C@@H]4C[C@H](O)CC[C@]4(C)[C@H]3CC[C@]12C,-19%,99% (active),91.5% (active),-2%,100% (active),93% (active),3%,100% (active),91.7% (active),-6%,99% (active),91% (active),0%,99% (active),91.6% (active),4%,99% (active),91% (active)
OCN(CO)c1ccc2c(c1)Cc1cc(F)ccc1-2,34%,97% (active),92.8% (active),-19%,99% (active),86.2% (active),41%,97% (active),51.2%,1%,97% (active),96.5% (active),-5%,97% (active),90.9% (active),59%,98% (active),97.8% (active)
CCCCCCCCCCCC(=O)OC/C=C/COC(=O)c1ccccc1,2%,23%,36%,-3%,31%,-5.05%,1%,69%,38.5%,0%,20%,69.3%,-5%,46%,44%,-7%,46%,5.35%
COc1ccc2ccccc2c1-c1c(O)ccc2ccccc12,0%,80% (active),93.5% (active),-5%,71% (active),95.8% (active),-2%,63%,97.2% (active),-5%,72% (active),93.3% (active),-6%,64%,97.9% (active),-8%,78% (active),96% (active)
COc1ccc2c(c1)CN1C(CCC3c4ccccc4NC31)C2 (configuration not stated),-17%,16%,88.5% (active),-5%,11%,72.3% (active),-5%,30%,86.7% (active),26%,11%,51.3%,-35%,13%,61.6%,-12%,27%,90.5% (active)
CCCCCCCCCCCCNCc1ccc(O)c(OC)c1,95% (active),97% (active),97.3% (active),97% (active),98% (active),97.4% (active),99% (active),97% (active),44.1%,93% (active),97% (active),95.7% (active),96% (active),97% (active),97.8% (active),98% (active),97% (active),97.5% (active)
CCCCCCCCCCCCNCC#N,8%,18%,89.9% (active),11%,10%,72.2% (active),-2%,17%,85.1% (active),0%,15%,48.4%,4%,52%,83.5% (active),5%,29%,93% (active)
